Compound activity from PubChem.
Hits are enriched below; roughly 9.3% of the tested compounds scored in any of these assays.
Rab9 promoter act: qHTS Assay for Rab9 Promoter Activators; hit rate 2.8% among 320,000; Potency, µM (top dose mostly 9.22 µM), for the others: at the highest dose activation, negative = inhibition, actives largely listed as activators; Huh7 Rab9 promoter-luciferase reporter, luminescence, 24 h; also: % of control where 0% means no effect; nearly all actives have a fitted effect of over 60% in size
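Cells were plated at 1500 per well in reduced-serum medium with 10% FBS and left 2 h. Compound in DMSO was then added for 24 h at 37 °C. Reporter signal was read by luminescence after 10 min with luciferase detection reagent.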
SMN2 splice up: qHTS Assay for Enhancers of SMN2 Splice Variant Expression; HEK293 SMN2-luciferase splicing reporter, luminescence, 30-36 h; Potency, µM (titrated, usually from 46.1 µM), for the others: at the highest dose activity change, positive = activation, hits mostly activators; hit rate 2.8% among 210,000; also: % of control where 0% means no effect; nearly all actives have a fitted effect of over 55% in size
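HEK293 cells carry an SMN2 […]–luciferase reporter in which exon 7 inclusion puts luciferase in frame. Cells were plated 10-12 h before compound addition, then incubated 30-36 h at 37C. ONE-Glo luminescence was read; sodium butyrate at 4.5 mM final served as control.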
NPC1 prom act: qHTS Assay for NPC1 Promoter Activators. Huh7 NPC1 promoter luciferase reporter, 24 h. Potency, µM (top dose mostly 9.22 µM), inactives show at the top dose activation, usual class: activators. hit rate 2.4% among 320,000; also: % of control where 0% means no effect; nearly all actives have a fitted effect of over 60% in size
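Stably transfected Huh7 (NPC1 promoter→luciferase), 1500 cells/well in Opti-MEM + 10% FBS, 2 h settle, then compound 24 h at 37 °C. Luminescence after 10 min with Amplite reagent.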
ELG1 repair inh: qHTS screen for small molecules that inhibit ELG1-dependent DNA repair in human embryonic kidney (HEK293T) cells expressing luciferase-tagged ELG1; HEK293T ELG1-luciferase reporter, luminescence, 16 h; DNA damage induced by 5-fluorouridine; Potency, µM (highest dose often 46.1 µM), for inactives: at the highest dose activity change, negative = inhibition, hits mostly inhibitors; hit rate 2.3% among 330,000; AID 504467, 2011; also: % is scaled to controls: 0 for no effect and ±100 for the full control effect; nearly all actives have a fitted effect of over 55% in size
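Quantitative HTS, concentration-response format. 2,000 cells/well co-treated with 5-fluorouridine and compound, 16 hr in 5% CO2 at 37 °C; ONE-Glo luminescence read after 30 min.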
FLuc modulator: qHTS profiling assay for firefly luciferase inhibitor/activator using purifed enzyme and Km concentrations of substrates (counterscreen for miR-21 project). Luciferin 4-monooxygenase (Photinus pyralis), P08659. purified FLuc, Km substrates, luminescence inhibition. Potency, µM (series often up to 57.5 µM), without a hit: top-dose activity change, negative = inhibition, usual class: inhibitors. hit rate 6.9% among 360,000. AID 588342, 2011;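 also: plate controls were vehicle for no effect and reference inhibitor for full effect; nearly all actives have a fitted effect of over 55% in size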
Target sequence (P08659 whole entry, looked up): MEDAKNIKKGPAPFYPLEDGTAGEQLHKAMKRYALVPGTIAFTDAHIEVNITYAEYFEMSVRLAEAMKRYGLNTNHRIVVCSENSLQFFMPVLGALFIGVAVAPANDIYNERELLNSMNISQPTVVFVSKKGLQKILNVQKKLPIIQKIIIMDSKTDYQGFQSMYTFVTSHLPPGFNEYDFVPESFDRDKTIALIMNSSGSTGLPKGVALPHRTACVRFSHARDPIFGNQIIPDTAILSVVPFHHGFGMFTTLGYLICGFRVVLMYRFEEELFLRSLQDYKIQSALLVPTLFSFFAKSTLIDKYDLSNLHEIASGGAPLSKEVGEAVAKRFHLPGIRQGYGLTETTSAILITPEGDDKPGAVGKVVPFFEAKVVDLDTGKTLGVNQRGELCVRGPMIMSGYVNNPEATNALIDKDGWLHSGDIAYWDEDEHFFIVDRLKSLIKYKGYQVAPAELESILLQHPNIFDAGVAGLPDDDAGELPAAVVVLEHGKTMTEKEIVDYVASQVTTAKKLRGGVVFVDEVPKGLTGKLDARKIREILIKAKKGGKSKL
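Biochemical qHTS of compounds, final roughly 60 µM downward over six points, against 10 nM purified firefly luciferase using Km concentrations of substrates (10 uM D-luciferin, 10 uM ATP) in Tris acetate pH 7.5 buffer; luminescence output.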
ELG1 genotox: qHTS screen for small molecules that induce genotoxicity in human embryonic kidney (HEK293T) cells expressing luciferase-tagged ELG1 | HEK293T ELG1-luciferase reporter, luminescence, 16 h | Potency, µM (series often up to 46 µM), for the others: at the top dose activity change, positive = activation, hits mostly activators | hit rate 1.3% among 330,000; also: % of control where 0% means no effect; nearly all actives have a fitted effect of over 60% in size
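Quantitative HTS format in 1536-well plates. HEK293T ELG1-luciferase reporter cells receive test compound and are incubated 16 hr at 37 °C, 5% CO2; ONE-Glo added, 30 min room temperature, then luminescence read.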
* hit, by the source's call; ? = inconclusive; · = not tested or not shown; [ ] = dose if it differs, or a comment. Calls follow the shape of the dose curve; as a rule, active = well fitted curve in the direction sought with a large enough effect; inconclusive = small, poorly fitted or top-dose-only effect, or another doubt; inactive = no such curve, though single readings can be large; an effect the other way counts as inactive or inconclusive. Potency is read from the fitted curve at half-maximal effect.

SMILES	Rab9 promoter act	SMN2 splice up	NPC1 prom act	ELG1 repair inh	FLuc modulator	ELG1 genotox
O=C(O)COc1ccccc1/C=N/NC(=O)CSc1nnc(SCc2ccc(Cl)cc2)s1	5.4%	·	13.5%	3.4%	9.53µM*	-3.1%
C=CCN(c1ccccc1)S(=O)(=O)c1cc(C(=O)NC2=NCCS2)ccc1Cl	-1.2%	-2.6%	-4.1%	20.6µM*	-8.4%	-6.6%
O=C(Nc1nccs1)c1nc(-c2ccccc2)n(-c2ccccc2)n1	-3.0%	-8.1%	-0.4%	?	-0.6%	-10.8%
COC(=O)c1sc2ccccc2c1NC(=O)c1ccc(S(=O)(=O)N2CCCCC2C)cc1 (stereo unspecified)	-4.2%	-24.2%	-4.8%	-6.6%	-3.6%	0.0%
CC(C)c1ccc(/C=C2\SC(=S)N(CC(=O)NCCCN3CCOCC3)C2=O)cc1	0.3%	·	5.5%	?	1.35µM*	?
O=C(Nc1cccc(NC(=O)c2ccco2)c1)c1ccccc1	2.9%	·	1.9%	0.1%	?	0.3%
Cc1c(-c2cccc(NC(=O)c3ccc(F)c(F)c3)c2)nc2ncccn12	·	·	·	·	-15.0%	·
COc1ccc(C(=O)Nc2ccccc2C(=O)N2CCCCCC2)cc1OC	5.5%	·	-3.4%	-0.2%	3.1%	-0.9%
N/C(=N\N=C\c1ccco1)SC1CC(=O)N(c2ccc(C(=O)O)cc2)C1=O (stereo unspecified)	-4.5%	6.3%	-0.8%	8.9%	3.4%	2.8%
COc1ccc(-n2nc(C(=O)NCC(=O)N3CCN(c4ccccc4F)CC3)c3ccccc3c2=O)cc1OC	28.4%	·	?	?	0.953µM*	5.7%
Cc1ccc(-c2cc(-c3nnc(SCC(=O)NC(C)C(C)C)n3N)c3ccccc3n2)cc1 (stereo unspecified)	-0.3%	-3.5%	0.1%	-9.1%	8.49µM*	0.1%
Cc1cccc(NC(=S)NNC(=O)c2ccc3c(c2)OCO3)c1	1.78µM*	12.6µM*	?	?	4.78µM*	?
Cc1ccc([N+](=O)[O-])cc1NC(=S)NC(=O)CC(C)(C)C	-3.3%	-6.6%	-4.8%	7.9%	-2.0%	-7.2%
Cc1ccc(/C=C2/SC(=O)NC2=S)o1	-0.9%	-3.9%	-2.2%	0.0%	26.9µM*	0.4%
Cc1nnsc1C(=O)N/N=C/c1ccc2ccccc2c1O	-28.3%	·	-17.6%	?	?	-8.4%
CC(C)Cc1csc(NC(=O)c2ccc(Cl)cc2)c1C(=O)O	0.2%	20µM*	11.3%	?	?	0.4%
O=C(Cc1ccc(F)cc1)Nc1nnc(SCC(=O)NC2CCCC2)s1	-9.7%	3.5%	-3.0%	-4.2%	-1.8%	?
Cn1c(CSCc2ccc(F)cc2)nnc1SCC(=O)Nc1nccs1	4.6%	-44.9%	-1.3%	16.4µM*	1.1%	-7.1%
O=C(CCC(=O)Nc1ccc(F)cc1)N/N=C/c1cccs1	3.6%	·	1.0%	?	3.8%	10.4%
COc1cccc(-c2nnc(-c3ccc(C(F)(F)F)cc3)o2)c1OC	?	17.8µM*	26.3%	?	7.57µM*	?
O=C(Nn1cnc2ccccc2c1=O)c1ccccc1F	-2.5%[1.84 µM]	·	-3.0%	4.0%	1.9%	5.8%
COc1cccc(N2CCN(C(c3ccccn3)c3nnnn3C(C)(C)C)CC2)c1 (stereo unspecified)	0.6%	-39.7%	-1.0%	8.9%	1.8%	0.4%
CNS(=O)(=O)c1c(C)cc(C)c(N(C)S(=O)(=O)c2ccccc2)c1C	-7.4%	·	-6.0%	-14.7%	-1.6%	-5.9%
COc1cc(C(=O)Nc2ccc(Oc3ncnc4sc(-c5ccccc5)cc34)cc2)cc(OC)c1OC	-2.1%	0.3%	-4.8%	?	-0.1%	13.4%
COc1ccc(CC(=O)Nc2nc(C)cs2)cc1OC	-3.1%	-44.5%	9.5%	16.4µM*	-0.5%	3.0%
SMILES	Rab9 promoter act	SMN2 splice up	NPC1 prom act	ELG1 repair inh	FLuc modulator	ELG1 genotox
COc1ccc2c(c1[N+](=O)[O-])CCC/C2=N/OC(=O)c1cccc2ccccc12	13.8%	-4.8%	-1.9%	-2.8%	3.6%	-2.5%
Fc1ccc(N=Cc2ccc[nH]2)cc1	-3.9%	·	-0.3%	17.2%	-9.0%	1.0%
Cc1ccc(NC(=O)COC(=O)c2nn(C)cc2Cl)cc1	16.1%	·	-4.3%	1.8%	-2.7%	7.8%
O=C(O)c1ccc(/C=C(\c2nc3ccccc3[nH]2)c2nc3ccccc3s2)cc1	-1.0%	·	1.9%	?	15.1µM*	-6.8%
Cc1ccc(NC(=S)N(C)C(c2ccccc2)c2ccccc2)cc1C	-1.8%	·	-2.6%	13µM*	0.8%	-7.2%
Fc1cc(F)c2nc(N3CCCCC3)sc2c1	26.8%	?	?	?	15.1µM*	?
COc1ccc(C(=O)Nc2nc(C)c(C)s2)cc1OC	?	?	?	?	13.5µM*	?
COc1cc(-c2nc(-c3ccccn3)no2)cc(OC)c1OC	28.4%	17.1%	?	?	?	?
O=C(CN1C(=O)NC2(CCOc3ccccc32)C1=O)c1ccc(Cl)s1 (stereo unspecified)	-6.9%	·	-0.4%	?	·	-1.1%
CCCCNC(=O)CSc1nc2cc3c(cc2c(=O)n1CCCC(=O)NCc1ccc(OC)cc1)OCO3	·	·	·	·	-4.0%	·
O=C(CSc1ccc(-c2ccc(F)cc2)nn1)N1CCCCC1	23.5%	4.4%	19.7%	?	?	8.6%
Cc1occc1C(=O)N/N=C/c1cccc2ccccc12	2.24µM*	·	?	?	5.36µM*	7.3µM*
Cc1cc(NC(=O)c2ccccc2Cl)ccc1NC(=O)c1ccccc1Cl	17.0%	·	17.0%	6.6%	12µM*	-0.8%
Cc1ccccc1C(=O)N1CCN(c2ccc(NC(=O)c3ccco3)cc2)CC1	-3.0%	·	-2.2%	-8.7%	0.6%	-7.9%
Cc1ccc(C(=O)Nc2nc(COc3ccccc3)cs2)s1	·	-28.2%	·	·	16.9µM*	·
CN(c1ccccc1)S(=O)(=O)c1cccc(NC(=O)c2nn(C)c(=O)c3ccccc23)c1	-8.6%	·	-6.6%	18.3µM*	·	-7.5%
O=C(/C=C/c1ccccc1Cl)NCc1cccs1	?	13.3%[1.84 µM]	27.9%	?	?	?
